Hit rate of the full screen: of about 52,000 compounds, about 1,700 (3.3%) were called active. The sample holds actives, similar compounds and a random draw of the others, so the mix is not that of the screen. A number with no mark means an inactive call. Rule as the data show it: active = survival mostly below about 52% (no sharp cut-off); inactive = mostly above about 56%.
test system: Wild type; assay: S. aureus survival, RN4220 and DeltatarO strains – OD600, teichoic acid synthesis inhibitors, primary screen (AID 463173); settings: S. aureus RN4220 wild type/DeltatarO growth, OD600, 18 h, active compounds read low, screened at 18.75 µg/mL (by protocol)

**Q.** How did the survival turn out when O=c1[nH]c2cc3c(cc2cc1CN(CCN1CCOCC1)C(=S)Nc1ccccc1)OCCO3 was run?
**A.** The survival was 109%.

**Q.** For Cc1ccc(Cl)cc1-n1c(CCC(=O)O)ccc1-c1cccs1, which survival is on record?
**A.** Its survival is 64%.

**Q.** Which survival does the source give for Cc1cc(-c2nc3ncccc3o2)ccc1NC(=O)COc1ccc(C(C)(C)C)cc1 here?
**A.** The survival was 26% (active).

**Q.** For CC(=O)NC1CC(=O)N(c2ccc3c(c2)OCCO3)C1 (stereo not given), which survival is on record?
**A.** The survival was 66%.

**Q.** C=CCN(CC=C)C(=O)C1CCN(Cc2cc(Br)c(O)c(OC)c2)CC1 was tested. Which survival did it give?
**A.** Its survival is 98%.

**Q.** O=C(CCn1cnc2onc(-c3ccc(F)cc3)c2c1=O)N1CCN(c2ccccc2F)CC1 was tested. Which survival did it give?
**A.** The survival was -6% (active).

**Q.** For CCOC(=O)c1c(NC(=O)c2ccc(OC)cc2)sc2c1CCCCC2, which survival is on record?
**A.** The survival was 7% (active).

**Q.** Which survival does the source give for NC(=O)CC(c1ccccc1)c1ccc2c(c1)OCO2 (stereo not given) here?
**A.** Its survival is 117%.

**Q.** Which survival does the source give for O=C(CCS(=O)(=O)c1ccc(Br)cc1)Nc1ccc(F)cc1F here?
**A.** The survival was 53%.

**Q.** With O=C(NCc1ccccc1)NC1COc2ccccc2C1 (stereo not given) as the compound, how does the survival read?
**A.** The survival was 82%.

**Q.** Which survival does the source give for N#CSc1cnc(NC2CCCCC2)s1 here?
**A.** Its survival is 2% (active).

**Q.** For Cc1ccc(NC(=O)c2c(C)nc3sc(C(=O)Nc4ccc(F)cc4)c(N)c3c2-c2ccccc2Cl)c(C)c1, which survival is on record?
**A.** The survival was 65%.

**Q.** CCOC(=O)Cc1ccc(NC(=O)N(C(C)C)C2CCN(C(C)=O)CC2)cc1 was tested. Which survival did it give?
**A.** The survival was 85%.

**Q.** Cc1cccc(Cn2nnc3c(=O)[nH]c(C4CCCN(C(=O)c5ccc(C(C)(C)C)cc5)C4)nc32)c1 (stereo not given) was tested. Which survival did it give?
**A.** Its survival is 23%.

**Q.** Which survival does the source give for Cc1cc(=O)n(Cc2cccc(Cl)c2)c2c1c(C)nn2C here?
**A.** The survival was 66%.

**Q.** How did the survival turn out when CCC(=O)Nc1ccc(CC)cc1-c1nc2ccccc2n(CC(=O)Nc2ccccc2C)c1=O was run?
**A.** The survival was 88%.

**Q.** Cc1ccc(C)c(NC(=O)c2nnn(CC(=O)Nc3cccc(C)c3C)c2N)c1 was tested. Which survival did it give?
**A.** The survival was 88%.

**Q.** How did the survival turn out when CCCOc1ccc(CN2C(=O)C(=O)c3cccc(C)c32)cc1 was run?
**A.** Its survival is 38%.

**Q.** Cc1nn2c(-c3cccc(NC(=O)c4ccc(Cl)cc4)c3)nnc2c2ccccc12 was tested. Which survival did it give?
**A.** Its survival is 113%.

**Q.** With CCCCN(C)CCCNC(=O)c1cc(-c2ccc(Br)s2)nc2ccccc12 as the compound, how does the survival read?
**A.** The survival was 26% (active).

**Q.** Which survival does the source give for COc1ccc(Cl)cc1NC(=O)c1cc2nc(-c3ccc4c(c3)OCO4)cc(C(F)(F)F)n2n1 here?
**A.** Its survival is 65%.

**Q.** Which survival does the source give for CC(C)OC(=O)Cn1c(C2CC2)nc2ccccc2c1=O here?
**A.** The survival was 115%.

**Q.** With O=C(NCc1ccc2c(c1)OCO2)C1CCN(c2ccc(S(=O)(=O)N3CCCC3)cc2)CC1 as the compound, how does the survival read?
**A.** The survival was 101%.

**Q.** Which survival does the source give for CCCN1CCN(c2cc3c(cc2F)c(=O)c(S(=O)(=O)c2ccc(CC)cc2)cn3CC)CC1 here?
**A.** Its survival is 70%.

**Q.** Cc1ccc(C)c(NC(=O)CSc2nnc(CNC(=O)c3ccccc3)n2-c2ccccc2)c1 was tested. Which survival did it give?
**A.** The survival was 63%.

**Q.** COc1ccc(OCC(=O)Nc2cc(-c3nc4ccccc4o3)ccc2Cl)cc1 was tested. Which survival did it give?
**A.** The survival was 104%.

**Q.** For CCOc1ccc(-c2nonc2NC(=O)c2oc3c(C)c(C)ccc3c2C)cc1OCC, which survival is on record?
**A.** The survival was 82%.

**Q.** For Cc1oc2ncn(CC(C)C)c(=O)c2c1C(=O)N(CCN(C)C)Cc1ccccc1, which survival is on record?
**A.** Its survival is 99%.

**Q.** Cc1ccc(CN2C(=O)c3ccccc3CC2(C)C(=O)NC2CCCCC2)cc1 (stereo not given) was tested. Which survival did it give?
**A.** Its survival is 84%.

**Q.** Which survival does the source give for CCn1c2c(c(=O)n3ncc(C(=O)Nc4ccc(C(=O)OC)cc4)c13)CN(Cc1ccc(OC)cc1)CC2 here?
**A.** The survival was 55%.

**Q.** Which survival does the source give for CCOC(=O)C(C)Sc1nc(-c2ccccc2Cl)cc(-c2ccccc2)c1C#N (stereo not given) here?
**A.** The survival was 79%.

**Q.** For CC(=O)c1[nH]c(C)c(C(=O)NCCc2ccc(C)cc2)c1C, which survival is on record?
**A.** The survival was 88%.

**Q.** Which survival does the source give for Cn1cc(S(=O)(=O)N2CCCC2)cc1C(=O)Nc1ccc(C(F)(F)F)cc1 here?
**A.** The survival was 109%.

**Q.** CC(C)(C)n1cnc2cc(NS(=O)(=O)c3ccccc3)ccc21 was tested. Which survival did it give?
**A.** The survival was 112%.

**Q.** Cc1cc(C(=O)Nc2cccc(C(F)(F)F)c2)c2c(C)nn(-c3cccc(F)c3)c2n1 was tested. Which survival did it give?
**A.** The survival was -1% (active).

**Q.** With CC(C)(C)OC(=O)N1CCC(c2c(C(=O)NC3CCN(Cc4ccccc4)CC3)cnn2-c2ccc(F)cc2F)CC1 as the compound, how does the survival read?
**A.** Its survival is -4% (active).

**Q.** COc1ccc2c(Sc3ccccc3)c(C(=O)NCc3cccc(OC)c3OC)[nH]c2c1 was tested. Which survival did it give?
**A.** The survival was 89%.

**Q.** With Cc1ccc(-n2cccn2)cc1 as the compound, how does the survival read?
**A.** The survival was 113%.

**Q.** Which survival does the source give for CCOc1ccc(C(=O)Nc2ccc(-c3cc4ccccc4oc3=O)cc2)cc1Br here?
**A.** Its survival is 75%.

**Q.** How did the survival turn out when Cc1ccc(CNc2ncnc3c2cnn3-c2ccc(C)cc2C)cc1 was run?
**A.** Its survival is 73%.

**Q.** How did the survival turn out when CCOC(=O)c1c(Nc2ccc(OC)cc2)nnc(-c2ccccc2)c1-c1ccccc1 was run?
**A.** The survival was 5% (active).

**Q.** For CC(C)(C)OC(=O)N1CCC(c2c(C(=O)NCc3ccc4c(c3)OCO4)cnn2-c2ccccc2Cl)CC1, which survival is on record?
**A.** The survival was 75%.

**Q.** With COC(=O)c1ccc(Cl)cc1NC(=O)NCCc1c(C)nn(C)c1C as the compound, how does the survival read?
**A.** Its survival is 55%.

**Q.** With Cc1ccccc1-c1nc(CS(=O)(=O)CC(=O)NCCCc2ccccc2)c(C)o1 as the compound, how does the survival read?
**A.** The survival was 138%.

**Q.** How did the survival turn out when CCOc1ccc(NC(=O)C(CC(C)C)N2Cc3ccccc3C2=O)cc1 (stereo not given) was run?
**A.** The survival was 134%.

**Q.** Which survival does the source give for CCC(Oc1ccccc1)C(=O)Nc1cc(-c2cccc(C)c2)nn1-c1ccccc1 (stereo not given) here?
**A.** Its survival is 89%.

**Q.** Which survival does the source give for N#Cc1c(-n2ncnc2-c2ccccc2C(F)(F)F)sc2c1CCCCC2 here?
**A.** The survival was 4% (active).

**Q.** With COc1ccc(NC(=O)c2ccc(-c3nc(COc4ccccc4)c(C)o3)cc2)cc1 as the compound, how does the survival read?
**A.** Its survival is 84%.

**Q.** Which survival does the source give for COc1ccc(C(=O)NCC(c2cccs2)S(=O)(=O)c2ccc(C)cc2)cc1 (stereo not given) here?
**A.** Its survival is 143%.

**Q.** For Cc1cccc(C(CC(=O)NCC2(c3ccccc3)CCCC2)c2ccccc2)c1O (stereo not given), which survival is on record?
**A.** Its survival is 2% (active).

**Q.** For Cc1ccc2nc(N(CCCN(C)C)C(=O)c3ccco3)sc2c1, which survival is on record?
**A.** Its survival is 72%.

**Q.** COc1ccc(F)cc1S(=O)(=O)NCC(c1ccco1)S(=O)(=O)c1cccs1 (stereo not given) was tested. Which survival did it give?
**A.** The survival was 81%.

**Q.** For O=C(COc1ccccc1F)Nc1ccccc1OCc1cc(=O)n2ccccc2n1, which survival is on record?
**A.** The survival was 79%.

**Q.** For Cc1ccc(-c2cc3c(n2-c2ccc(C)cc2)CC(C)(C)CC3=O)cc1, which survival is on record?
**A.** The survival was 69%.

**Q.** Which survival does the source give for CCCCSc1nnc2c(n1)OC(c1ccc(C)s1)Nc1ccccc1-2 (stereo not given) here?
**A.** The survival was 56%.

**Q.** With Cc1ccc(S(=O)(=O)C2(C(=O)Nc3ccc(Cl)c(C(F)(F)F)c3)CC2)cc1 as the compound, how does the survival read?
**A.** The survival was 41% (active).

**Q.** COc1cc2nc(SCC(=O)Nc3c(C)cc(C)cc3C)n3nc(CCn4c(C)nc5ccccc54)nc3c2cc1OC was tested. Which survival did it give?
**A.** The survival was 91%.

**Q.** With O=C(Oc1ccc(Cl)cc1)c1cc(-c2ccc3c(c2)OCCO3)on1 as the compound, how does the survival read?
**A.** The survival was 108%.

**Q.** With COC(=O)c1cc(S(=O)(=O)N2CCN(c3cccc(C)c3)C(C)C2)c[nH]1 (stereo not given) as the compound, how does the survival read?
**A.** Its survival is 98%.

**Q.** Which survival does the source give for O=C(NCC(c1ccco1)S(=O)(=O)c1ccc(Cl)cc1)c1ccc(C(F)(F)F)cc1 (stereo not given) here?
**A.** Its survival is -1% (active).
